# Results from PubChem BioAssay AID504378 (National Center for Advancing Translational Sciences (NCATS), 2011).
# Results filed as inconclusive are left out. Active and inactive are the calls of the source. Calls come from the whole dose curve; as a rule, active = well fitted curve in the direction sought with a large enough effect; inconclusive = small, poorly fitted or top-dose-only effect, or another doubt; inactive = no such curve, though single readings can be large or run the other way.
# Test: qHTS Assay for Compounds Blocking the Interaction Between CBF-beta and RUNX1 for the Treatment of Acute Myeloid Leukemia: SAR for Probe with Orthogonal Assay
# Details: ME-1 cells viability, ATPlite luminescence, 48 h; series mostly up to 82.4 µM
# Text: NIH Chemical Genomics Center [NCGC] NIH Molecular Libraries Probe Production centers Network [MLPCN] MLPCN Grant: X01MH083259-01 Assay Submitter (PI): Paul Liu NCGC Assay Overview: Core Binding Factor (CBF) abnormalities are associated with 20-25% of all acute myeloid leukemias (AML), of which 5-10% are further sub classified as acute myelomonocytic leukemia with eosinophilia, also known as M4Eo in the FAB classification scheme. This subtype of leukemia is usually associated with chromosome 16 inversion (p13:q22). Chromosome 16 inversion results in formation of the fusion oncogene CBFB-MYH11, which encodes the fusion protein CBF-beta-SMMHC. […] It has been hypothesized that the interference of CBF-beta and RUNX1 binding could have therapeutic implications for patients with CBF mediated leukemias. We developed a CBF-beta and RUNX1 binding assay in AlphaScreenTM format and optimized it for high throughput screening to search for inhibitors. The goal of this project is to screen MLPCN's compound collection (MLSMR) for identifying the inhibitors of the interaction between CBF-beta and RUNX1 proteins as research probes. If these probes work well in the animal models, the ultimate goal of this project is to development a new drug treatment for this disease. This assay can not be used to assess how apparent inhibitors interfere with protein binding, and whether inhibitors specifically bind to either protein. Disruption of this protein-protein interaction, through any mechanism, is the intended target activity. The present data set was run to confirm the activity of hits from the primary screen using an orthogonal assay technology for measuring protein-protein interaction disruption.
# NCGC Assay protocol: ME-1 suspension cells were grown in T225 flasks to 80% density under a standard cell culture condition (ATCC) using Dulbecco's Modified Eagle Medium (DMEM) + 10% fetal bovine serum, harvested in OPTI-MEM (phenol free) + 10% FBS. Seeded at 500 cells/well in 5uL medium into 1536-well white solid-bottom plates using Multidrop Combi dispenser, and incubated the plates at 37 C with 5% CO2 and 95% humidity for 2 hours prior to pinning compound. Subsequently, 23 nL/well compound solutions or DMSO controls were dispensed to the assay plates via a pintool workstation. Plates were then transferred to 37 C with 5% CO2 and 95% humidity for 48 hours, and then ATP content was measured following the addition of 4uL/well of ATPlite reagent and a 20 min incubation on a ViewLux plate reader. Keywords: MLSMR, MLPCN, NIH Roadmap, qHTS, NCGC, Core binding factor, CBF, CBF-beta, Acute myeloid leukemia
row,Structure (SMILES),outcome
1,CC(C)(N)C(=O)Nc1ccc(Cl)cc1C(=O)c1ccc[nH]1,inactive
2,CCc1sc(N)nc1-c1ccc(OC)cc1,inactive
3,N[C@@H](CCC(=O)O)C(=O)Nc1ccc(Cl)cc1C(=O)c1ccc[nH]1,inactive
4,N[C@H](Cc1ccccc1)C(=O)Nc1ccc(Cl)cc1C(=O)c1ccc[nH]1,inactive
5,NCCCCC(=O)Nc1ccc(Cl)cc1C(=O)c1ccc[nH]1,inactive
6,CNCC(=O)Nc1ccc(Cl)cc1C(=O)c1ccc[nH]1,inactive
7,CCC(=O)Nc1ccc(Cl)cc1C(=O)c1ccc[nH]1,inactive
8,CC(=O)Nc1ccc(Cl)cc1C(=O)c1ccc[nH]1,inactive
9,NCCCC[C@H](N)C(=O)Nc1ccc(Cl)cc1C(=O)c1ccc[nH]1,inactive
10,NC(N)=NCCC[C@H](N)C(=O)Nc1ccc(Cl)cc1C(=O)c1ccc[nH]1,inactive
11,CN(C)CC(=O)Nc1ccc(Cl)cc1C(=O)c1ccc[nH]1,inactive
12,Nc1ccc(Cl)cc1C(=O)c1ccc[nH]1,inactive
13,NCC(=O)Nc1ccc(Cl)cc1C(=O)c1ccc[nH]1,inactive
14,N[C@@H](Cc1ccccc1)C(=O)Nc1ccc(Cl)cc1C(=O)c1ccc[nH]1,inactive
15,N[C@H](C(=O)Nc1ccc(Cl)cc1C(=O)c1ccc[nH]1)c1ccccc1,inactive
16,N[C@@H](CO)C(=O)Nc1ccc(Cl)cc1C(=O)c1ccc[nH]1,inactive
17,C[C@H](N)C(=O)Nc1ccc(Cl)cc1C(=O)c1ccc[nH]1,inactive
18,CC(C)[C@H](N)C(=O)Nc1ccc(Cl)cc1C(=O)c1ccc[nH]1,inactive
19,NC(=O)C[C@H](N)C(=O)Nc1ccc(Cl)cc1C(=O)c1ccc[nH]1,inactive
20,O=C(c1ccc[nH]1)c1cc(Cl)ccc1NC(=O)[C@@H]1CCCN1,inactive
21,CNCc1nc(-c2ccc[nH]2)c2cc(Cl)ccc2n1,inactive
22,NCCCC(=O)Nc1ccc(Cl)cc1C(=O)c1ccc[nH]1,inactive
23,C[C@@H](N)C(=O)Nc1ccc(Cl)cc1C(=O)c1ccc[nH]1,inactive
24,N[C@@H](CC(=O)O)C(=O)Nc1ccc(Cl)cc1C(=O)c1ccc[nH]1,inactive
25,NCCC(=O)Nc1ccc(Cl)cc1C(=O)c1ccc[nH]1,inactive
